According to the supplement of paper PMC11732987, “Enantioselective OTUD7B fragment discovery through chemoproteomics screening and high-throughput optimisation” (Communications Chemistry, 2025):
Values without a mark were called inactive.

Biological target: T1, USP48 (UniProt Q86UV5)
T1 sequence (whole entry): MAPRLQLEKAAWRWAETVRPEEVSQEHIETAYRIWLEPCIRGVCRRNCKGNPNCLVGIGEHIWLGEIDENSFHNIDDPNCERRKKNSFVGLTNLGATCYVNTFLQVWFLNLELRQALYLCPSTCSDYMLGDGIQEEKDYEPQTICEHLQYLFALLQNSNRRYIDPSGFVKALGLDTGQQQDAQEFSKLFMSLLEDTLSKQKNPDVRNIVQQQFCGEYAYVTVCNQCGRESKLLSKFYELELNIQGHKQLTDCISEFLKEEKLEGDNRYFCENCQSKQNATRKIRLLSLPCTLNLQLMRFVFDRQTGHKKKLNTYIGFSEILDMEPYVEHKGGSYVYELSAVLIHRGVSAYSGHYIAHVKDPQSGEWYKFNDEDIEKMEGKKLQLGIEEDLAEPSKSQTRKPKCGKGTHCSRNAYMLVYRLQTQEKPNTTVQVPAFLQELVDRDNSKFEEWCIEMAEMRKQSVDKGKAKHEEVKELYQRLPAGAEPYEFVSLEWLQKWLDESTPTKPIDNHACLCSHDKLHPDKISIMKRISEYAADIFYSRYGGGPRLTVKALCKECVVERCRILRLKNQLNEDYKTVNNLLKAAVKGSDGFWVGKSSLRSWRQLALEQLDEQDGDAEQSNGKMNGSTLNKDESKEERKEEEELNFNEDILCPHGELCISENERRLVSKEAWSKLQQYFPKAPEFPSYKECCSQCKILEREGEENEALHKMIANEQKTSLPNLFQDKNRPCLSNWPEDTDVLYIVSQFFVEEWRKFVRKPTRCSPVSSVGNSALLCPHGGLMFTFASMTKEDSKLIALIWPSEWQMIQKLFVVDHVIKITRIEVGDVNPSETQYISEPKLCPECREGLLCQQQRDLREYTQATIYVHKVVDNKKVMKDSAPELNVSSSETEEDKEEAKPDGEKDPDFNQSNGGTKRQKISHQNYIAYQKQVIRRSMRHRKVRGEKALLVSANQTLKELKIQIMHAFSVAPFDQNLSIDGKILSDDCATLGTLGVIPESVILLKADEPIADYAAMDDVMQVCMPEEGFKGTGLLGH
Experiment: log2 ratio of Biotin-Ahx-Ub-VS probe labelling (fragment/DMSO); higher = less target engagement (more negative = stronger competition), active = hit call of the paper (q ≤ 0.05, log2 ratio ≤ -1)
Conditions: compound concentration: 200 uM; treatment time: 3 h
Method in brief: (§1)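 The table lists average log2 ratios of fragment over vehicle, from an unpaired t-test on global-median-normalised Spectronaut label-free quantities. Proteins with ≥2 unique peptides were used. Samples were HEK293T lysate (495 µg) treated in triplicate with fragment at 200 µM or vehicle for 3 h, then with Biotin-Ahx-Ub-VS (0.5 µM final) for 1 h, with labelled DUBs NeutrAvidin-enriched and run by diaPASEF LC-MS/MS.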

Row | SMILES | log2 ratio of Biotin-Ahx-Ub-VS probe labelling
1 | O=C(CCl)Nc1ccc(F)cc1Cl | -0.144
2 | O=C(CCl)Nc1cccc2ncccc12 | -0.121
3 | O=C(CCl)NC(Cn1ccccc1=O)c1ccccc1 (stereo not drawn) | 0.0761
4 | Cc1n[nH]c(=O)c2c(NC(=O)CCl)oc(C)c12 | -0.0393
5 | Cc1ccc(-c2nnc(C)[nH]2)c(NC(=O)CCl)c1 | -0.239
6 | Cc1ccc(C)c(Oc2ccc(CNC(=O)CCl)cn2)c1.Cl | -0.619
7 | Cc1nc(CN2CCCN(C(=O)CCl)CC2)no1.Cl | 0.261
8 | N#Cc1ccc(CNC(=O)CCl)cc1 | -0.167
9 | CC(C)n1nccc1NC(=O)CCl | -0.375
10 | CC(NC(=O)CCl)c1ccc2[nH]ncc2c1 (stereo not drawn) | -0.411
11 | Cl.O=C(CN1CCN(C(=O)CCl)CC1)Nc1ccc(F)cc1 | -0.321
12 | CC(NC(=O)CCl)c1cnn(C2CC2)c1 (stereo not drawn) | 0.0173
13 | NC(=O)C(Cc1ccccc1)NC(=O)CCl (stereo not drawn) | -0.238
14 | O=C(CCl)NC1CCN(C(=O)C2CCCCC2)CC1 | 0.136
15 | Cc1cc(Cl)ccc1NC(=O)CCl | -0.173
16 | COc1ccc(Cl)cc1NC(=O)CCl | -0.394
17 | O=C(CCl)Nc1nnc(CC(F)(F)F)o1 | -0.236

Row | SMILES | log2 ratio of Biotin-Ahx-Ub-VS probe labelling
18 | O=C(CCl)N(C1=CCCCC1)C1CC1 | -0.64
19 | Cc1ccc(CN(CCO)C(=O)CCl)cc1 | -0.292
20 | CC(NC(=O)CCl)c1cccc2ccccc12 (stereo not drawn) | -0.368
21 | O=C(CCl)N1CCCCC12CCOCC2 | -0.525
22 | Cl.Cn1ncc2c1CCCC2NC(=O)CCl (stereo not drawn) | -0.07
23 | COCC[C@@H](NC(=O)CCl)c1ccccc1 | -0.261
24 | CN(C(=O)CCl)c1nc2ccccc2s1 | -0.574
25 | O=C(CCl)N1CCC(C(=O)N2CCCCCC2)CC1 | -0.0351
26 | O=C(CCl)N1CCOC2(CCC2)CC1 | -0.374
27 | O=C(CCl)NCCC1=CCCCC1 | 0.0648
28 | O=C(CCl)N(C1CCCC1)C1CCS(=O)(=O)C1 (stereo not drawn) | -1.18 (active)
29 | Cc1noc(N2CCN(C(=O)CCl)CC2)n1.Cl | 0.0849
30 | COc1ccccc1C(C)NC(=O)CCl (stereo not drawn) | -0.321
31 | O=C(CCl)N(Cc1ccsc1)C1CC1 | -1.14 (active)
32 | O=C(CCl)N1CCC(S(=O)(=O)c2ccc(F)cc2)CC1 | -0.355
33 | Cc1nc(CN2CCN(C(=O)CCl)CC2)cs1 | -0.0313
34 | O=C(CCl)N1CC2(CCOCC2)C1 | -0.152

Biological target: T2, USP5 (UniProt P45974)
T2 sequence (whole entry): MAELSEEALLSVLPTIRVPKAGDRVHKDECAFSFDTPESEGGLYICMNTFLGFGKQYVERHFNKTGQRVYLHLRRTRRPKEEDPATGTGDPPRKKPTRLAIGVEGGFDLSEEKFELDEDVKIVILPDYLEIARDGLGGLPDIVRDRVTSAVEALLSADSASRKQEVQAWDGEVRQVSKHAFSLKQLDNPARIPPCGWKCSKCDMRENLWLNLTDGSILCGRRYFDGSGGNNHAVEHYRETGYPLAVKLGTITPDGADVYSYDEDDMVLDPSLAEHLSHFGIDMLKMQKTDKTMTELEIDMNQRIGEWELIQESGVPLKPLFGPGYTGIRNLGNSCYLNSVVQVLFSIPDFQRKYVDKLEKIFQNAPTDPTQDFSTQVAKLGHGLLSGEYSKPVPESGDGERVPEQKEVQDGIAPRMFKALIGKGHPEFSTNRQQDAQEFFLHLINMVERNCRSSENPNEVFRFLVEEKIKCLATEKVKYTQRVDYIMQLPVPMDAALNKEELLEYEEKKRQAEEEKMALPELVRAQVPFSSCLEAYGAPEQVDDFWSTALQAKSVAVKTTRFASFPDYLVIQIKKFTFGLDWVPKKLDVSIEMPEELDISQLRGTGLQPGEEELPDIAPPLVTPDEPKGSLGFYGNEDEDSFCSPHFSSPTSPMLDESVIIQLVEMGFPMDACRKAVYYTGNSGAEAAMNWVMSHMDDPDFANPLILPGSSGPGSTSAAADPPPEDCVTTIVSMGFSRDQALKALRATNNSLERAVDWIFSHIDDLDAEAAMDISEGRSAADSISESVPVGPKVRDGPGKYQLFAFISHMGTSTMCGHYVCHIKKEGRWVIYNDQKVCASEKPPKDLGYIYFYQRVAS
Experiment: as above
Conditions: compound concentration: 200 uM; treatment time: 3 h
Method in brief: as §1

Row | SMILES | log2 ratio of Biotin-Ahx-Ub-VS probe labelling
35 | O=C(CCl)Nc1ccc(F)cc1Cl | -0.28
36 | O=C(CCl)Nc1cccc2ncccc12 | 0.466
37 | O=C(CCl)NC(Cn1ccccc1=O)c1ccccc1 (stereo not drawn) | 0.132
38 | Cc1n[nH]c(=O)c2c(NC(=O)CCl)oc(C)c12 | -0.00864
39 | Cc1ccc(-c2nnc(C)[nH]2)c(NC(=O)CCl)c1 | 0.0867
40 | Cc1ccc(C)c(Oc2ccc(CNC(=O)CCl)cn2)c1.Cl | -0.165
41 | Cc1nc(CN2CCCN(C(=O)CCl)CC2)no1.Cl | -0.016
42 | N#Cc1ccc(CNC(=O)CCl)cc1 | 0.0355
43 | CC(C)n1nccc1NC(=O)CCl | 0.00439
44 | CC(NC(=O)CCl)c1ccc2[nH]ncc2c1 (stereo not drawn) | -0.557
45 | Cl.O=C(CN1CCN(C(=O)CCl)CC1)Nc1ccc(F)cc1 | 0.365
46 | CC(NC(=O)CCl)c1cnn(C2CC2)c1 (stereo not drawn) | -0.392
47 | NC(=O)C(Cc1ccccc1)NC(=O)CCl (stereo not drawn) | 0.0132
48 | O=C(CCl)NC1CCN(C(=O)C2CCCCC2)CC1 | -0.157
49 | Cc1cc(Cl)ccc1NC(=O)CCl | -0.0552
50 | COc1ccc(Cl)cc1NC(=O)CCl | -0.409
51 | O=C(CCl)Nc1nnc(CC(F)(F)F)o1 | 0.0095

Row | SMILES | log2 ratio of Biotin-Ahx-Ub-VS probe labelling
52 | O=C(CCl)N(C1=CCCCC1)C1CC1 | 0.124
53 | Cc1ccc(CN(CCO)C(=O)CCl)cc1 | -0.134
54 | CC(NC(=O)CCl)c1cccc2ccccc12 (stereo not drawn) | 0.225
55 | O=C(CCl)N1CCCCC12CCOCC2 | -0.258
56 | Cl.Cn1ncc2c1CCCC2NC(=O)CCl (stereo not drawn) | -0.277
57 | COCC[C@@H](NC(=O)CCl)c1ccccc1 | 0.0242
58 | CN(C(=O)CCl)c1nc2ccccc2s1 | -0.191
59 | O=C(CCl)N1CCC(C(=O)N2CCCCCC2)CC1 | 0.0959
60 | O=C(CCl)N1CCOC2(CCC2)CC1 | 0.235
61 | O=C(CCl)NCCC1=CCCCC1 | 0.0523
62 | O=C(CCl)N(C1CCCC1)C1CCS(=O)(=O)C1 (stereo not drawn) | 0.124
63 | Cc1noc(N2CCN(C(=O)CCl)CC2)n1.Cl | 0.492
64 | COc1ccccc1C(C)NC(=O)CCl (stereo not drawn) | -0.208
65 | O=C(CCl)N(Cc1ccsc1)C1CC1 | 0.243
66 | O=C(CCl)N1CCC(S(=O)(=O)c2ccc(F)cc2)CC1 | 0.248
67 | Cc1nc(CN2CCN(C(=O)CCl)CC2)cs1 | -0.643
68 | O=C(CCl)N1CC2(CCOCC2)C1 | 0.362
